NS1 function inh: qHTS Assay for Inhibitors of Influenza NS1 Protein Function; 270,000 compounds, 0.4% hits; AID 2326, 2010; Potency, µM (doses to about 46.1 µM); calls by dose curve; further: actives are rising curves; nearly all actives have a fitted effect of over 50% in size
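A cell-based growth assay was used: compounds that relieve NS1-induced slow growth of budding yeast raise OD600. Assay medium was yeast nitrogen base with ammonium sulphate and -URA supplement, pH 6.0, with 2% galactose.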
SARS PLpro yeast: qHTS of Yeast-based Assay for SARS-CoV PLP | S. cerevisiae expressing SARS-CoV PLpro, growth rescue | Potency, µM (titrated, usually from 32.9 µM), most hits filed as activators | 330,000 compounds, 0.19% hits; calls by dose curve; further: nearly all actives have a fitted effect of over 55% in size
Pf growth 48h: Primary qHTS for delayed death inhibitors of the malarial parasite plastid, 48 hour incubation | 310,000 compounds, 5.9% hits | AID 504832, 2011 | P. falciparum luciferase growth in erythrocytes, 48 h | Potency, µM (titrated, usually from 28.7 µM), actives largely listed as inhibitors
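Firefly luciferase activity from engineered P. falciparum reports growth; inhibitors lower the luminescent signal. Cultures contained 2% hematocrit erythrocytes at 0.1% final parasitemia.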
Pf growth 96h: Primary qHTS for delayed death inhibitors of the malarial parasite plastid, 96 hour incubation | Potency, µM (top dose mostly 28.7 µM), actives largely listed as inhibitors | AID 504834, 2011 | 320,000 compounds, 6.9% hits | P. falciparum luciferase reporter growth, 96 h
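Compounds incubated with erythrocytes infected by luciferase-expressing P. falciparum (2% hematocrit, 0.05% parasitemia final) for 96 hours, 37 C in 5% CO2. Growth inhibition scored as decreased luciferase luminescence.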
Each line names hits and unclear results; the compound was inactive in the other large screens. Most compounds without a hit are left out; they make up all but 10% or so of the library. Unless noted, the call rests on the fitted dose curve; in most records, active means well fitted inhibition curve with a large enough effect; inconclusive means small, poorly fitted or top-dose-only effect, or another doubt; inactive means no such curve, though single readings can be large or run the other way.

O=C(OC(C(=O)Nc1ccc(Cl)cc1C(F)(F)F)c1ccccc1)C1=COCCO1 (stereo unspecified)	Pf growth 96h inconclusive
O=C(CCCN1C(=O)C(c2ccccc2)Oc2cccnc21)NCc1ccccc1F (stereo unspecified)	Pf growth 48h inconclusive, Pf growth 96h 2.1µM
Cc1ccc(N2C(=O)C3N=NN(CC(=O)N4N=C(c5ccccc5)CC4c4ccccc4)C3C2=O)cc1 (stereo unspecified)	Pf growth 48h 11.7µM (no result: NS1 function inh)
CC1CCN(CCC(=O)N2CCCc3c2c(=O)oc2ccc(O)cc32)CC1	Pf growth 48h inconclusive
CCc1ccc(-c2cc(C(F)(F)F)n3nc(C(=O)Nc4cnn(Cc5ccc(C)cc5)c4)cc3n2)s1	Pf growth 96h 4.7µM (no result: Pf growth 48h)
COc1ccccc1N1CCN(C(=O)c2ccc3c(Cl)c4c(nc3c2)CCCC4)CC1	Pf growth 96h 12µM
COc1cccc2[nH]c(-c3ccccn3)nc12	none (no result: SARS PLpro yeast, Pf growth 48h, Pf growth 96h)
Cc1cc(Br)c(NC(=O)c2c(-c3c(Cl)cccc3Cl)noc2C)c(Br)c1	Pf growth 48h 10.4µM, Pf growth 96h 5.86µM
CC(C)CCNC(=O)CN(C(=O)CCC(=O)Nc1nccs1)c1ccc2c(c1)OCCO2	none
COc1ccc(C)cc1NS(=O)(=O)c1cccc2cccnc12	none (no result: SARS PLpro yeast, Pf growth 48h, Pf growth 96h)
CCSc1ccc(-c2nn(-c3ccccc3)cc2/C=C(/C#N)C(=O)NCCCOC)cc1	Pf growth 48h 1.85µM, Pf growth 96h inconclusive
Cc1ccc(C(C)C)cc1S(=O)(=O)NCc1ccccn1	none
NC(=O)CSc1nnc(-c2ccccc2F)n1C1CC1	none
O=C(O)CC(c1ccc(F)cc1F)N1Cc2ccccc2C1=O (stereo unspecified)	Pf growth 48h inconclusive
O=C(Cn1cnc([N+](=O)[O-])c1)c1ccc(F)cc1	none (no result: NS1 function inh)
OC(COC(c1ccc(Cl)cc1)c1ccc(Cl)cc1)CN1CCc2ccccc2C1 (stereo unspecified)	Pf growth 48h inconclusive, Pf growth 96h 2.6µM
CC[N+]1=CN(c2ccccc2)C(C)=CC1(C)C	Pf growth 48h inconclusive, Pf growth 96h 4.1µM
COc1cc2c(cc1OC)CN(C(=O)/C=C/c1cc(OC)c(OC)c(OC)c1)CC2	Pf growth 48h 2.62µM, Pf growth 96h 4.65µM
CCC(C)C(=O)Nc1nc(C)c(-c2csc(Nc3cc(OC)ccc3OC)n2)s1 (stereo unspecified)	Pf growth 48h 2.3µM, Pf growth 96h 9.3µM
CC1CCCN(C(=O)CNS(=O)(=O)c2cccs2)C1 (stereo unspecified)	Pf growth 96h inconclusive
O=C(N/N=C/c1ccc2c(c1)OCO2)c1cc(-c2ccccc2)nc2ccccc12	Pf growth 48h inconclusive, Pf growth 96h 11.7µM
c1c[nH]c(CN2CCOCC2)n1	none (no result: SARS PLpro yeast, Pf growth 48h, Pf growth 96h)
CC1CCc2cc(F)cc3c(O)c(C(=O)NCCN(C)C)c(=O)n1c23 (stereo unspecified)	Pf growth 96h 9.3µM
CC1CC(C)CN(S(=O)(=O)c2ccc(C(=O)N3CCOCC3)cc2)C1 (stereo unspecified)	Pf growth 48h inconclusive
COC(=O)C(Cc1ccccc1)NC(=O)CNC(=O)c1sc2ccccc2c1Cl (stereo unspecified)	none
C/C=C(\C)C(=O)NCCN1C2=NC[C@H](Cc3ccc(O)cc3)N2C[C@H]1Cc1ccc(O)cc1	Pf growth 48h inconclusive, Pf growth 96h inconclusive
CC(=O)c1ccc(COC(=O)c2cc3ccccc3oc2=O)cc1	Pf growth 96h 13µM
CCOc1ccc(NC(=O)CN2CCCC2c2cccs2)cc1S(=O)(=O)N1CCCCC1 (stereo unspecified)	Pf growth 48h 12µM, Pf growth 96h inconclusive (no result: NS1 function inh)
CC1CN(S(=O)(=O)c2cc(C(=O)NCCC3=CCCCC3)ccc2Cl)CC(C)O1 (stereo unspecified)	Pf growth 48h 10µM, Pf growth 96h inconclusive (no result: NS1 function inh)
O=C(CN1c2cccc3cccc(c23)S1(=O)=O)Nc1ccc(S(=O)(=O)N2CCOCC2)cc1	NS1 function inh inconclusive, Pf growth 48h inconclusive, Pf growth 96h 13µM
C=CCN1C(=O)[C@@H]2Cc3c([nH]c4ccccc34)C(c3cc(OC)c(OC)c(OC)c3)N2C1=S (stereo partly specified)	Pf growth 48h 8.3µM, Pf growth 96h inconclusive
Cc1ccc(C(=O)NCCN2C3=NC[C@H](C)N3C[C@H]2Cc2ccc(O)cc2)cc1Br	Pf growth 48h inconclusive, Pf growth 96h 13µM
CCc1ccccc1NC(=S)Nn1cnnc1	none
Cc1nc(SC(C)C(=O)NCC2CCCO2)c2cc(-c3ccccc3)sc2n1 (stereo unspecified)	Pf growth 48h inconclusive, Pf growth 96h inconclusive (no result: NS1 function inh)
CCN(CC)c1ccc(/C=N/NC(=S)NCc2ccccc2)cc1	Pf growth 48h 13µM, Pf growth 96h 9.3µM
CC(C)SC1=NC(C)(C)C=C(/C=C/c2ccc(Cl)cc2Cl)N1	Pf growth 96h inconclusive (no result: Pf growth 48h)
Cc1ccc(OCC(=O)NC2CCCCCC2)cc1C	Pf growth 96h 10µM
CN(Cc1ccco1)C(=O)CSc1nc(C2CC2)n(-c2ccccc2)n1	none (no result: NS1 function inh)
Cc1cc(C)c(NC(=O)c2cc(C(=O)O)ccc2C(=O)O)c([N+](=O)[O-])c1	Pf growth 96h 2.3µM (no result: NS1 function inh)
COc1ccc(O)c(C(=O)c2cc(C#N)c(=O)n(-c3ccc(Cl)cc3)c2)c1	Pf growth 48h 7.38µM, Pf growth 96h 5.86µM
COc1ccc(-c2oc3cccnc3c2/C=C/c2ccc(OC)c(OC)c2)cc1	NS1 function inh inconclusive, Pf growth 48h inconclusive, Pf growth 96h 12µM
CCn1cnc2c(Nc3cccc(Cl)c3)nc(C#N)nc21	Pf growth 48h inconclusive, Pf growth 96h inconclusive (no result: NS1 function inh)
C=CCn1c(SCC(=O)OCC)nc(C(F)(F)F)cc1=O	none
Cc1cccc2c(C(=O)N3CCN(c4ccccn4)CC3)cc(-c3cccc(Br)c3)nc12	Pf growth 48h inconclusive, Pf growth 96h inconclusive
CC(c1nccs1)N(C)c1nc2nonc2nc1NC1CC1 (stereo unspecified)	none
Cc1ccc(N2C(=O)N3[C@H](c4ccc(F)cc4)[C@@H]4C(=O)N(C5CCCCC5)C(=O)[C@@H]4[C@]3(C)C2=O)cc1	Pf growth 96h inconclusive
CCOc1ccc(Br)cc1S(=O)(=O)NC1CCCC1	Pf growth 48h inconclusive, Pf growth 96h 8.28µM (no result: NS1 function inh)
c1ccc(Nc2nc(N3CCCC3)nc(N3CCCC3)n2)cc1	Pf growth 96h 12µM (no result: Pf growth 48h)
CCOc1ccc(NC(=O)[C@@H]2CCCN2C(=O)c2cccs2)cc1S(=O)(=O)N1CCCCC1	Pf growth 48h inconclusive, Pf growth 96h 9.3µM (no result: NS1 function inh)
C[C@H](NC(=O)c1cc2c([nH]c3ccccc32)c(-c2ccccc2)n1)C(=O)O	NS1 function inh inconclusive, Pf growth 48h inconclusive, Pf growth 96h inconclusive
COc1ccc(CC2(CO)CCN(C(C)Cc3ccc(Cl)cc3)CC2)cc1 (stereo unspecified)	Pf growth 48h 11.7µM
Clc1ccc(CN2CCc3c([nH]c4ccccc34)C2)cc1Cl	Pf growth 48h inconclusive, Pf growth 96h inconclusive
CCOc1ccc(N2C(=O)CC(N3CCN(c4ccc(Cl)cc4)CC3)C2=O)cc1 (stereo unspecified)	Pf growth 96h 3.3µM
CCOc1ccc2c(C)nc(NC3=NC(C)(C)C=C(C)N3)nc2c1	Pf growth 48h 10.4µM, Pf growth 96h 11.7µM
Cn1nc(-c2ccccc2)c(C(O)c2ccccc2C(F)(F)F)c1Cl (stereo unspecified)	Pf growth 48h inconclusive, Pf growth 96h inconclusive
COc1ccc(N2CC(C(=O)Nc3c(C(N)=O)oc4ccccc34)CC2=O)cc1 (stereo unspecified)	Pf growth 48h inconclusive (no result: NS1 function inh)
COc1ccc2c(c1)c(C(O)CN1CCN(Cc3ccc4c(c3)OCO4)CC1)c(C)n2C (stereo unspecified)	Pf growth 48h inconclusive, Pf growth 96h inconclusive
O=C(O)Cc1ccc([N+](=O)[O-])cc1[N+](=O)[O-]	none (no result: SARS PLpro yeast, Pf growth 48h, Pf growth 96h)
CN(CCOc1ccccc1)C(=O)C1CCC(=O)N(CCN2CCOCC2)C1 (stereo unspecified)	Pf growth 96h inconclusive
Cc1ccc2c(c1)N(CC(=O)Nc1ncccc1C)C(=O)C(C(C)C)O2 (stereo unspecified)	Pf growth 96h inconclusive
Cc1nc2ccccn2c(=O)c1CCN1CCC(C(=O)c2ccc(F)cc2)CC1	Pf growth 48h inconclusive, Pf growth 96h 10.7µM
COCc1nnc(NC(=O)c2ccco2)s1	none (no result: Pf growth 96h)
Cc1c(C(=O)Nc2ccc(F)cc2)sc2ncn(CC(=O)N3CCCCC3)c(=O)c12	none
O=C(Nc1ccc(S(=O)(=O)Nc2cnc3ccccc3n2)cc1)c1cccc(OC(F)F)c1	none
CCOC(=O)Cc1csc(NC(=O)CSc2ncnc3c2cnn3-c2ccc(OC)cc2)n1	Pf growth 48h 9.3µM, Pf growth 96h inconclusive
CCN(CC(=O)Nc1cc(Cl)ccc1C)C(=O)c1ccc(=O)n(Cc2ccccc2)n1	Pf growth 48h inconclusive, Pf growth 96h 9.3µM
COc1ccc([N+](=O)[O-])cc1C(=O)NCCOc1ccc(Cl)cc1	none (no result: Pf growth 48h)
